rat GALR2 ag: activates the rat galanin receptor 2; AID 833; cell-based GALR2 agonist screen; activation, % at 10 µM; 0.5% of 16,000 active; in the data active = activation above about 15%
Target sequence (O08726 whole entry, looked up): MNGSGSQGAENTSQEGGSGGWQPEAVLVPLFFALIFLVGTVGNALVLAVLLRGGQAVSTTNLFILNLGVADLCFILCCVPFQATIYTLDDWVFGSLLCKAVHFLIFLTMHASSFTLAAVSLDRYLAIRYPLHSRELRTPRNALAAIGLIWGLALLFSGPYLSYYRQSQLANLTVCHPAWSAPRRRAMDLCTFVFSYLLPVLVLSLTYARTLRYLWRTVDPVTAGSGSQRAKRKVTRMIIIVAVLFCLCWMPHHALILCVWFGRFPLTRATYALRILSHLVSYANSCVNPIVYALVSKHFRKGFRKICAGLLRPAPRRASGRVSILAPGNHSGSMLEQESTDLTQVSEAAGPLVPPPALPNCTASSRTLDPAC
Nox1 inh: inhibitors of human NADPH oxidase 1 (Nox1) | 0.81% of 16,000 active | inhibition, % at 6.7 µM | HT29 cells, luminol chemiluminescence ROS | AID 1792
Luminol counter: quenches luminol chemiluminescence in Nox1 counter-screen; HRP/luminol/H2O2 chemiluminescence counterscreen; inhibition, % at 6.7 µM; 0.4% of 16,000 active; AID 1823; note: reference of the scale not given here
* = called active by the depositor. Compounds with a hit are over-represented: about 1.6% of the library has one in this group of screens. Cut-off read from the data, not from the text of the source, unless noted: active = inhibition above about 75%; inactive = the rest.

`O=C(c1ccc(-c2cccs2)s1)N1CCN(C2c3ccccc3-c3ccccc32)CC1` gave rat GALR2 ag -5.7, Nox1 inh -40.0 and Luminol counter 3.6.
Screening COc1ccc(NC(=O)Nc2cc(C)cc(C)c2)cn1 returned rat GALR2 ag -8.7, Nox1 inh -18.9 and Luminol counter -4.3.
O=C(O)/C(=N/Nc1ccccc1O)c1ccccc1 was read as rat GALR2 ag -5.4, Nox1 inh 83.2* and Luminol counter -3.1.
`O=C(Nc1ccc(Cl)cc1)N1CCC(C(F)(F)F)CC1` gave rat GALR2 ag -9.8, Nox1 inh -29.8 and Luminol counter -0.1.
Screening O=S(=O)(NNc1ncccc1-n1cccc1)c1cc(Br)c(Br)s1 returned rat GALR2 ag 0.3, Nox1 inh -35.0 and Luminol counter 5.7.
For OC1(C(F)(F)F)CC(c2ccc3c(c2)Nc2ccccc2S3)=NN1 (configuration not stated) the results were rat GALR2 ag -10.7, Nox1 inh -43.6 and Luminol counter 3.9.
`O=C(NNc1cccc(Cl)c1)c1cccnc1Oc1ccccc1` gave rat GALR2 ag -7.6, Nox1 inh 40.5 and Luminol counter 100.3*.
`S=c1[nH]nc(-c2cccc3ccccc23)n1-c1cccnc1` gave rat GALR2 ag -7.2, Nox1 inh 23.5 and Luminol counter 88.9*.
Cc1ccc(S(=O)(=O)c2ncsc2Sc2ccc([N+](=O)[O-])cc2[N+](=O)[O-])cc1 was read as rat GALR2 ag -7.1, Nox1 inh 1.9 and Luminol counter -0.9.
`O=[N+]([O-])c1cc(C(F)(F)F)ccc1Oc1ccc(-c2nnco2)cc1` gave rat GALR2 ag -5.6, Nox1 inh 76.8* and Luminol counter -1.0.
COCCCNC(=S)N/N=C/c1ccc(-c2ccc(OC)cc2)s1 was read as rat GALR2 ag 3.1, Nox1 inh -37.2 and Luminol counter 5.6.
Screening O=C(c1cccs1)N1CCN(Cc2c(F)cccc2Cl)CC1 returned rat GALR2 ag -4.5, Nox1 inh -59.3 and Luminol counter -1.9.
CC(=O)Nc1cc(N=Cc2cc(Cl)cc(Cl)c2O)ccc1C was read as rat GALR2 ag 5.3, Nox1 inh -79.3 and Luminol counter -1.4.
Screening CCOC(=O)C(=CNNc1ccnc2cc(Cl)ccc12)C(=O)OCC returned rat GALR2 ag -2.6, Nox1 inh 83.7* and Luminol counter 3.1.
O=[N+]([O-])c1cc(C(F)(F)F)ccc1Oc1ccc2nonc2c1 was read as rat GALR2 ag -6.3, Nox1 inh 29.2 and Luminol counter 0.2.
O=C(NCc1ccccc1)c1ccc([N+](=O)[O-])o1 was read as rat GALR2 ag -6.4, Nox1 inh 22.5 and Luminol counter -8.9.
CCOC(=O)CSCC(=O)c1ccc(OCc2ccc([N+](=O)[O-])cc2)cc1 was read as rat GALR2 ag -6.5, Nox1 inh -29.1 and Luminol counter 0.8.
For COc1ccc(Cl)cc1NC(=S)N1CCCN(Cc2ccc(F)cc2)CC1 the results were rat GALR2 ag -6.4, Nox1 inh -3.3 and Luminol counter -1.9.
For Cn1cnc([N+](=O)[O-])c1Sc1ccc(C(F)(F)F)cn1 the results were rat GALR2 ag 34.6*, Nox1 inh -87.6 and Luminol counter 2.6.
`Cc1ccc(S(=O)(=O)OCC(C)(C)C)cc1` gave rat GALR2 ag -6.0, Nox1 inh -40.1 and Luminol counter -0.5.
For S=c1[nH]nc(Cc2ccsc2)n1Cc1ccccc1 the results were rat GALR2 ag -6.2, Nox1 inh 20.9 and Luminol counter 92.6*.
Screening O=C1NS(=O)(=O)c2cc([N+](=O)[O-])ccc21 returned rat GALR2 ag -3.4, Nox1 inh -12.5 and Luminol counter -0.8.
Screening Cc1nn(C)c(Sc2ccc(C(F)(F)F)cn2)c1[N+](=O)[O-] returned rat GALR2 ag -7.5, Nox1 inh -7.5 and Luminol counter -6.9.
Screening N/C(Cc1cccc2ccccc12)=N\OC(=O)c1ccccc1 returned rat GALR2 ag -6.3, Nox1 inh -23.2 and Luminol counter 0.0.
For C#CCSc1n[nH]c(=S)s1 the results were rat GALR2 ag -5.7, Nox1 inh 15.8 and Luminol counter 1.3.
COc1ccc(C(=O)N/N=C(/C(=O)O)c2ccccc2)cc1 was read as rat GALR2 ag -3.0, Nox1 inh -7.3 and Luminol counter 1.2.
Screening Cc1cc(C)cc(NC(=O)Nc2ccc(N3CCCCC3)cc2)c1 returned rat GALR2 ag -0.8, Nox1 inh 85.2* and Luminol counter -8.6.
FC(F)(F)c1ccc2c(c1)Nc1ccccc1S2 was read as rat GALR2 ag -11.0, Nox1 inh 101.5* and Luminol counter 10.3.
For CC(C)(O)C#Cc1ccc(/C=N/OC(=O)Nc2cccc(Cl)c2)cc1 the results were rat GALR2 ag -6.2, Nox1 inh 20.8 and Luminol counter -11.0.
Screening CS(=O)(=O)/C(C#N)=C\c1ccc(Cl)s1 returned rat GALR2 ag -5.0, Nox1 inh -9.1 and Luminol counter -5.3.
Screening O=c1c(Nc2ccc(OC(F)(F)F)cc2)c(Nc2ccc(OC(F)(F)F)cc2)c1=O returned rat GALR2 ag -3.4, Nox1 inh 5.6 and Luminol counter -4.3.
Screening CNC(=O)Nc1ccc(C2CC2(Cl)Cl)cc1 (configuration not stated) returned rat GALR2 ag -3.2, Nox1 inh -5.7 and Luminol counter 0.7.
Screening CS(=O)(=O)/C(C#N)=C/c1ccccc1OCc1c(Cl)cccc1Cl returned rat GALR2 ag 18.2*, Nox1 inh 21.2 and Luminol counter -8.0.
`CCOC(=O)COc1nc(-c2cccs2)cc(-c2ccco2)c1C#N` gave rat GALR2 ag -7.8, Nox1 inh -13.6 and Luminol counter 3.0.
CCOc1ccsc1C(=O)NN was read as rat GALR2 ag -6.7, Nox1 inh -6.3 and Luminol counter -1.5.
For Cc1nc(/C(N)=N/OC(=O)c2ccc(C(F)(F)F)cc2)cs1 the results were rat GALR2 ag -6.7, Nox1 inh -14.8 and Luminol counter 3.1.
Screening O=C(NNC(=O)c1cccnc1Oc1ccccc1)c1cccnc1Oc1ccccc1 returned rat GALR2 ag -5.0, Nox1 inh 5.0 and Luminol counter -4.1.
S=c1[nH]nc(Cc2ccccc2)n1Cc1ccccc1 was read as rat GALR2 ag -8.1, Nox1 inh -8.7 and Luminol counter 5.9.
COC(=O)c1ccccc1C(=O)c1cc(C)c(O)c(C)c1 was read as rat GALR2 ag -3.0, Nox1 inh -0.5 and Luminol counter -10.8.
For Cc1ccc(C)c(N=Cc2cc(Cl)cc(Cl)c2O)c1 the results were rat GALR2 ag 15.7*, Nox1 inh 8.6 and Luminol counter 4.4.
Screening O=C1c2ccccc2C(=O)N1CN(CCSc1ccccc1)CN1C(=O)c2ccccc2C1=O returned rat GALR2 ag -3.4, Nox1 inh 1.0 and Luminol counter -3.9.
For CCOC(=O)C(=CNNc1ccccc1)C(=O)OCC the results were rat GALR2 ag -0.1, Nox1 inh -19.3 and Luminol counter 6.5.
For CCOC(=O)C(C#N)=C1CCCC1 the results were rat GALR2 ag -6.2, Nox1 inh -19.1 and Luminol counter -2.0.
For CCOC(=O)c1cnc(NNC(=O)c2cccc(C)c2)nc1C(F)(F)F the results were rat GALR2 ag -3.1, Nox1 inh 2.3 and Luminol counter 6.6.
S=c1[nH]nc(-c2ccc(Cl)cc2Cl)n1-c1cccnc1 was read as rat GALR2 ag -5.9, Nox1 inh -76.1 and Luminol counter 2.9.
Screening COC(=O)CC(CC(=O)OC)(c1cc(C)c(O)c(C)c1)c1cc(C)c(O)c(C)c1 returned rat GALR2 ag -0.3, Nox1 inh 21.1 and Luminol counter 77.5*.
`N#CCOc1nc(-c2ccccc2)cc(-c2ccco2)c1C#N` gave rat GALR2 ag 22.4*, Nox1 inh -44.9 and Luminol counter 1.9.
